Our source for the outcome values is PubChem BioAssay AID1117361 (Southern Research Institute, 2015).

Screen size: about 3,600 compounds; about 900 (25%) were called active. No rule for the calls is given here. These entries were drawn from the full list. Entries with a potency or affinity are not part of this list.

The target of the assay is Protein Tat (Human immunodeficiency virus type 1 group M subtype B (isolate HXB2)) (UniProt P04608). In words: HIV-1 Tat–TAR interaction blockers – biochemical, fluorescence polarization, FAM-labeled TAR RNA, counter-screen for Vif-APOBEC3G degradation inhibitor project, dose response (AID 1117361). To be noted: Tat-TAR RNA binding; series mostly up to 100 µM. (In general: Polarisation of emitted light reports the rotation of a fluorescent probe.)
As to `Cc1cc(NC(=O)c2ccccc2F)n(-c2nc3ccccc3[nH]2)n1`, the molecule was classed as inactive.

`CC(C)(C)NC(=O)NC(=O)COc1ccccc1C#N`: the molecule was called inactive.

`CC1CN(C(=O)N[C@@H](Cc2ccccc2)C(=O)O)CC(C)O1` (stereo not given in full): the molecule was called inactive.

On to `Cc1ccc(CC(NC(=O)c2ccccc2)C(=O)NC(C)C(=O)O)cc1` (stereo not given), for which the molecule was classed as inactive.

As to `O=C(CSc1nc2ccccc2c(=O)n1NC(=O)Cc1ccccc1)NCc1ccccc1`, the call was inactive.

For `C=C(Br)Cn1c(CC)nc2ccccc21`, the molecule was classed as inactive.

For `COC(=O)Cc1cc(=O)n2[nH]c(C)cc2n1`, the call was inactive.

Turning to `CCOC(=O)Cc1csc(N/N=C\c2cccc(Br)c2)n1`, the call was inactive.

As to `CC(=O)N1CCc2cc(S(=O)(=O)NCCC(=O)Nc3cc(C)cc(C)c3)ccc21`, the molecule was called inactive.

As to `Oc1ccccc1-c1cc(C(F)(F)C(F)F)[nH]n1`, the outcome was inactive.

In the case of `OC(CN1CCN(c2ccccc2)CC1)c1ccc2c(c1)CCN2` (stereo not given), the molecule was classed as inactive.

Take `CCc1ccc(-c2nc(SCC(=O)c3c(N)n(C4CC4)c(=O)[nH]c3=O)n[nH]2)cc1`: the molecule was classed as inactive.

Consider `COc1ccc(CC(=O)OCC(=O)NCc2ccco2)cc1OC`, for which the outcome was inactive.

On to `O=C(COC(=O)Cc1ccc(Cl)cc1)NCc1ccco1`, for which the call was inactive.

`COc1cc(C(=O)Nc2ccc(N3CCCS3(=O)=O)cc2)c([N+](=O)[O-])cc1OC`: the result was inactive.

As for `Cc1cc(O)c(-c2n[nH]c3c2C(c2cccc(O)c2)N(Cc2cccnc2)C3=O)cc1Cl` (stereo not given), the molecule was classed as inactive.

In the case of `N#Cc1c(NC(=O)CSc2nnnn2C2CCCCC2)sc2c1CCCC2`, the call was inactive.

Consider `CCCn1c2ccccc2c2nnc(SC(CC)C(=O)Nc3sc4c(c3C#N)CCCC4)nc21` (stereo not given), for which the result was inactive.

For `CCCC(C)NC(=O)CSCc1ccc(OC)cc1` (stereo not given), the outcome was inactive.

As to `CCNc1nc(NCC)nc(OCCNS(=O)(=O)c2cc(C)ccc2C)n1`, the call was inactive.

`COc1ccccc1C=NC(CO)C(O)c1ccc([N+](=O)[O-])cc1` (stereo not given): the outcome was inactive.

In the case of `Cc1c(NC(=O)NCCN2C(=O)C3C4C=CC(C4)C3C2=O)c(=O)n(-c2ccccc2)n1C` (stereo not given), the call was inactive.

In the case of `O=C(NCN1C(=O)C2C3C=CC(C3)C2C1=O)OC1CCCCC1` (stereo not given), the molecule was called inactive.

In the case of `C=CCc1c(C)nc2c(C(=O)O)cnn2c1C`, the outcome was inactive.

Consider `Cc1ccccc1-c1nc(CN2CCC(C(=O)N3CCN(c4ccccn4)CC3)CC2)c(C)o1`, for which the result was inactive.

As to `COc1ccc(-c2cc(-c3ccccc3)c(C#N)c(S(C)=O)n2)cc1` (stereo not given), the call was inactive.

Regarding `Cc1cccc(C)c1NC(=O)c1ccc(-n2cnnn2)cc1`, the molecule was classed as inactive.

As for `COc1ccc(C2=NOC(C(=O)NCc3cccs3)C2)cc1OC` (stereo not given), the call was inactive.

With `Cc1cccc(N2C(=O)CN=C2Nc2nc(C)cc(C)n2)c1`, the call was inactive.

`COc1ccc(/C=N/OCC(=O)Nc2cc(C)on2)cc1OC`: the outcome was inactive.
